Measurements taken from PubChem BioAssay (EPA / NIEHS).
“And” between values parts separate entries of the source, which are not always exact repeats. Equal entries are not always repeated. Records with an inconclusive call do not appear. More than one record can exist for a structure, and the calls need not agree. The source made the active and inactive calls. Rule for the calls, unless noted: active = hit-call score of the fitted dose curve at least 0.9, where 1 is the maximum; inactive = score below 0.9.

Columns and labels:
[1] = read-out: NAD(P)H dehydrogenase [quinone] 1 (NQO1), NQO1 (gene 1728); test: LTEA_HepaRG_NQO1: Life Technologies and Expression Analysis (LTEA) Assay for NAD(P)H dehydrogenase [quinone] 1 (NQO1) using HepaRG (AID 2283526); settings: mRNA level, 48 h; actives raise or lower the signal
How it was run: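 HepaRG, 48 h post-plating → serum-free induction medium → test chemical 48 h (duplicate, 100 uM top, half-log x8, 0.5% DMSO) → RNA isolation → qRT-PCR, ACTB/GAPDH/POLR2A normalization; bidirectional curve fit vs DMSO baseline.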

[2] = read-out: Nuclear factor erythroid 2-related factor 2 (Homo sapiens) (UniProt Q16236); test: LTEA_HepaRG_NFE2L2: Life Technologies and Expression Analysis (LTEA) Assay for Nuclear factor erythroid 2-related factor 2 (NFE2L2) Transcription Factor using HepaRG (AID 2283527); settings: mRNA level, 48 h; actives raise or lower the signal
How it was run: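 Transcript level of NFE2L2 is the read-out, measured by microfluidic TaqMan qRT-PCR and normalized to three housekeeping genes. Human HepaRG cultures received test chemical for 48 h at up to 100 uM in half-log steps. Gain or loss of signal is fitted relative to 0.5% DMSO.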

[3] = read-out: succinate dehydrogenase complex iron sulfur subunit B (SDHB), SDHB (gene 6390); test: LTEA_HepaRG_SDHB: Life Technologies and Expression Analysis (LTEA) Assay for succinate dehydrogenase complex iron sulfur subunit B (SDHB) using HepaRG (AID 2283528); settings: mRNA level, 48 h; actives raise or lower the signal
How it was run: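 Readout is SDHB transcript level by qRT-PCR, normalised to three housekeeping genes and fitted bidirectionally against 0.5% DMSO vehicle. Human HepaRG cells were treated for 48 h at up to 100 uM.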

[4] = read-out: Signal transducer and activator of transcription 3 (Homo sapiens) (UniProt P40763); test: LTEA_HepaRG_STAT3: Life Technologies and Expression Analysis (LTEA) Assay for Signal transducer and activator of transcription (STAT3) using HepaRG (AID 2283529); settings: mRNA level, 48 h; actives raise or lower the signal
How it was run: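 Read-out is STAT3 mRNA level by qRT-PCR, normalized to three housekeeping genes, in human HepaRG liver cells treated for 48 h. Concentrations ran from 100 uM downward in half-log steps; curves were fitted for gain or loss relative to 0.5% DMSO.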

[5] = read-out: solute carrier (SLCO1B1), SLCO1B1 (gene 10599); test: LTEA_HepaRG_SLCO1B1: Life Technologies and Expression Analysis (LTEA) Assay for solute carrier (SLCO1B1) using HepaRG (AID 2283530); settings: mRNA level, 48 h; actives raise or lower the signal
How it was run: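 Differentiated human HepaRG cells were exposed for 48 h in serum-free induction medium to eight half-log concentrations, top 100 uM, in 0.5% DMSO. SLCO1B1 mRNA was measured by qRT-PCR, normalized to ACTB, GAPDH and POLR2A, and fitted bidirectionally against DMSO.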

[6] = read-out: sulfotransferase 2A1 (SULT2A1), SULT2A1 (gene 6822); test: LTEA_HepaRG_SULT2A1: Life Technologies and Expression Analysis (LTEA) Assay for sulfotransferase 2A1 (SULT2A1) using HepaRG (AID 2283531); settings: mRNA level, 48 h; actives raise or lower the signal
How it was run: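 HepaRG human liver cells, 48 h exposure in serum-free induction medium to 8 half-log concentrations topping at 100 µM (0.5% DMSO), duplicate wells. SULT2A1 mRNA measured by TaqMan qRT-PCR, normalized to ACTB/GAPDH/POLR2A; bidirectional fit against DMSO.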

[7] = read-out: Transforming Growth Factor (TGFA), TGFA (gene 7039); test: LTEA_HepaRG_TGFA: Life Technologies and Expression Analysis (LTEA) Assay for Transforming Growth Factor (TGFA) using HepaRG (AID 2283532); settings: mRNA level, 48 h; actives raise or lower the signal
How it was run: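 HepaRG (human liver line), 48 h exposure, 8 conc. half-log down from 100 uM, 0.5% DMSO vehicle, duplicates; serum-free induction medium. TGFA mRNA by TaqMan qRT-PCR, ACTB/GAPDH/POLR2A normalization; gain/loss fit vs DMSO.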

[8] = read-out: Transforming Growth Factor (TGFB1), TGFB1 (gene 7040); test: LTEA_HepaRG_TGFB1: Life Technologies and Expression Analysis (LTEA) Assay for Transforming Growth Factor (TGFB1) Transporter using HepaRG (AID 2283533); settings: mRNA level, 48 h; actives raise or lower the signal
How it was run: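 Differentiated HepaRG cells exposed 48 hr in serum-free induction medium to eight half-log concentrations up to 100 uM (0.5% DMSO), duplicate; TGFB1 mRNA by TaqMan qRT-PCR normalised to ACTB, GAPDH, POLR2A; bidirectional fit against DMSO.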

[9] = read-out: TIMP1, TIMP1 (gene 7076); test: LTEA_HepaRG_TIMP1: Life Technologies and Expression Analysis (LTEA) Assay for TIMP1 using HepaRG (AID 2283534); settings: mRNA level, 48 h; actives raise or lower the signal
How it was run: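 Differentiated HepaRG cells exposed 48 h in serum-free induction medium, duplicates, eight half-log concentrations from 100 uM in 0.5% DMSO. TIMP1 mRNA by qRT-PCR normalized to ACTB, GAPDH, POLR2A; bidirectional fitting against DMSO.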

[10] = read-out: Tumor necrosis factor receptor 1 (TNFRSF1A), TNFRSF1A (gene 7132); test: LTEA_HepaRG_TNFRSF1A: Life Technologies and Expression Analysis (LTEA) Assay for Tumor necrosis factor receptor 1 (TNFRSF1A) using HepaRG (AID 2283535); settings: mRNA level, 48 h; actives raise or lower the signal
How it was run: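 Differentiated HepaRG cells in serum-free induction medium, exposed 48 h in duplicate to 8 half-log concentrations up to 100 uM in 0.5% DMSO. TNFRSF1A mRNA by Fluidigm TaqMan qRT-PCR, normalized to ACTB, GAPDH, POLR2A; bidirectional fit.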

[11] = read-out: Thyroid Hormone Responsive (THRSP), THRSP (gene 7069); test: LTEA_HepaRG_THRSP: Life Technologies and Expression Analysis (LTEA) Assay for Thyroid Hormone Responsive (THRSP) using HepaRG (AID 2283536); settings: mRNA level, 48 h; actives raise or lower the signal
How it was run: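 mRNA induction or loss relative to 0.5% DMSO vehicle was fitted bidirectionally across an eight-point curve whose highest exposure was 100 uM. Human HepaRG liver cells received chemicals in duplicate over 48 h before RNA extraction.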

[12] = read-out: Cellular tumor antigen p53 (Homo sapiens) (UniProt P04637); test: LTEA_HepaRG_TP53: Life Technologies and Expression Analysis (LTEA) Assay for Tumor Protein P53 (TP53) using HepaRG (AID 2283537); settings: mRNA level, 48 h; actives raise or lower the signal
How it was run: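 Read-out is TP53 transcript level by microfluidic qRT-PCR, normalised to three housekeeping genes and fitted bidirectionally against DMSO. Human HepaRG cells received compounds for 48 h, highest concentration 100 uM.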

[13] = read-out: UDP glucuronosyltransferase (UGT1A1), UGT1A1 (gene 54658); test: LTEA_HepaRG_UGT1A1: Life Technologies and Expression Analysis (LTEA) Assay for UDP glucuronosyltransferase (UGT1A1) using HepaRG (AID 2283538); settings: mRNA level, 48 h; actives raise or lower the signal
How it was run: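 Readout is UGT1A1 transcript level by qRT-PCR, normalized to three housekeeping genes, after 48 h chemical treatment of HepaRG cells. Concentrations ran from 100 uM down in half-log steps with 0.5% DMSO, and gain or loss relative to DMSO was fitted.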

[14] = read-out: UDP glucuronosyltransferase (UGT1A6), UGT1A6 (gene 54578); test: LTEA_HepaRG_UGT1A6: Life Technologies and Expression Analysis (LTEA) Assay for UDP glucuronosyltransferase (UGT1A6) using HepaRG (AID 2283539); settings: mRNA level, 48 h; actives raise or lower the signal
How it was run: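 Differentiated HepaRG cells, ~100,000/well, were exposed for 48 h in serum-free induction medium with 0.5% DMSO to 8-point half-log series topping at 100 uM, in duplicate. mRNA measured by Fluidigm TaqMan qRT-PCR, normalized to ACTB, GAPDH and POLR2A.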

[15] = read-out: X-box binding protein 1 (XBP1), XBP1 (gene 7494); test: LTEA_HepaRG_XBP1: Life Technologies and Expression Analysis (LTEA) Assay for X-box binding protein 1 (XBP1) using HepaRG (AID 2283540); settings: mRNA level, 48 h; actives raise or lower the signal
How it was run: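 Differentiated human HepaRG cells in serum-free induction medium exposed 48 h in duplicate to eight half-log concentrations up to 100 uM in 0.5% DMSO. XBP1 mRNA measured by Fluidigm TaqMan qRT-PCR, normalized to ACTB, GAPDH, POLR2A; bidirectional fitting against DMSO.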

[16] = LTEA_HepaRG_LDH_cytotoxicity: Cytotoxicity Assessment in the Life Technologies and Expression Analysis (LTEA) Assay (AID 2283563; active = hit-call score of the fitted dose curve at least 0.9, where 1 is the maximum;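 for AC50: LDH activity released into spent culture medium as a marker of cell death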)
How it was run: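 Differentiated HepaRG cells in serum-free induction medium, exposed 48 h in duplicate to 8 half-log concentrations up to 100 uM in 0.5% DMSO. Cytotoxicity from LDH measured in spent medium, fit relative to DMSO.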

[17] = TOX21_p53_BLA_p2_viability: Viability Assessment in the Tox21 HCT-116 p53 Agonism Beta-lactamase Assay, Phase 2 (AID 2283591; active = hit-call score of the fitted dose curve at least 0.9, where 1 is the maximum;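 note: compound exposure lasted 16 h at 37 °C; actives lower the ATP signal meaning cytotoxicity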)
How it was run: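 Cytotoxicity readout: CellTiter-Glo ATP luminescence, 30 min at room temperature, after the beta-lactamase read. Cells were HCT116 exposed 16 h at 37C to compounds pin-transferred at 217-fold dilution from DMSO stocks.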

[18] = ATG_XTT_Cytotoxicity: Cytotoxicity Assessment in the Attagene TRANS-FACTORIAL HepG2 Assay (AID 2283584; active = hit-call score of the fitted dose curve at least 0.9, where 1 is the maximum)
How it was run: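 HepG2 cells transiently transfected with GAL4-UAS multiple reporter units, dosed 24 h; cytotoxicity read by XTT as loss of signal versus DMSO baseline.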

[19] = target: Cellular tumor antigen p53 (Homo sapiens) (UniProt P04637); test: TOX21_p53_BLA_p2_ratio: Tox21 HCT-116 p53 Agonism Beta-lactamase Assay, Ratio, Phase 2 (AID 2283592; active = hit-call score of the fitted dose curve at least 0.9, where 1 is the maximum)
How it was run: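 HCT-116 cells with p53-responsive beta-lactamase reporter, 4000 cells/well, preincubated 5 h, then compound in DMSO (217-fold dilution) for 16 h at 37C. CCF4-AM substrate 2 h at room temperature; 460/530 nm emission ratio fitted upward versus DMSO.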

[20] = TOX21_p53_BLA_p3_viability: Viability Assessment in the Tox21 HCT-116 p53 Agonism Beta-lactamase Assay, Phase 3 (AID 2283593; active = hit-call score of the fitted dose curve at least 0.9, where 1 is the maximum;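 note: cells exposed to compound for 16 h before reading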)
How it was run: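 Cellular ATP was quantified by CellTiter-Glo luminescence, read after 30 min at room temperature. Beforehand, HCT116 cells (4000/well) received compound 5 h post-seeding, 217-fold diluted from DMSO, then incubated 16 h at 37C.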

Measured: AC50

Nuclear factor erythroid 2-related factor 2 (Homo sapiens), sequence (Q16236 whole entry, looked up): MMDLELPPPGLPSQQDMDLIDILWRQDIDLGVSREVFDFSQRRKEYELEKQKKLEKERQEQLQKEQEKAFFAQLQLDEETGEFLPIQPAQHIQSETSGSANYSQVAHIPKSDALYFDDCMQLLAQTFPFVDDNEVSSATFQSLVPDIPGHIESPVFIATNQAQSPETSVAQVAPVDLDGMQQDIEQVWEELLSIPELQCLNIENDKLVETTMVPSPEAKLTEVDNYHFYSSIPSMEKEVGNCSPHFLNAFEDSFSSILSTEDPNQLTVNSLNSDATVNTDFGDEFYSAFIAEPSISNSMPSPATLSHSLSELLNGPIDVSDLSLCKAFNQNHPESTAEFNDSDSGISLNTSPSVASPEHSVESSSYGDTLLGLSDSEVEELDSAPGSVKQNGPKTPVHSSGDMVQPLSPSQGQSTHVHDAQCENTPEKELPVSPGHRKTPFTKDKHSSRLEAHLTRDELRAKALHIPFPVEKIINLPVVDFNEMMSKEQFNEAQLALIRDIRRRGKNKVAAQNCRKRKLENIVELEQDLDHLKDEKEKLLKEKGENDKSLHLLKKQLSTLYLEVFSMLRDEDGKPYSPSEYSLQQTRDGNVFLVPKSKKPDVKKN
Signal transducer and activator of transcription 3 (Homo sapiens), sequence (P40763 whole entry, looked up): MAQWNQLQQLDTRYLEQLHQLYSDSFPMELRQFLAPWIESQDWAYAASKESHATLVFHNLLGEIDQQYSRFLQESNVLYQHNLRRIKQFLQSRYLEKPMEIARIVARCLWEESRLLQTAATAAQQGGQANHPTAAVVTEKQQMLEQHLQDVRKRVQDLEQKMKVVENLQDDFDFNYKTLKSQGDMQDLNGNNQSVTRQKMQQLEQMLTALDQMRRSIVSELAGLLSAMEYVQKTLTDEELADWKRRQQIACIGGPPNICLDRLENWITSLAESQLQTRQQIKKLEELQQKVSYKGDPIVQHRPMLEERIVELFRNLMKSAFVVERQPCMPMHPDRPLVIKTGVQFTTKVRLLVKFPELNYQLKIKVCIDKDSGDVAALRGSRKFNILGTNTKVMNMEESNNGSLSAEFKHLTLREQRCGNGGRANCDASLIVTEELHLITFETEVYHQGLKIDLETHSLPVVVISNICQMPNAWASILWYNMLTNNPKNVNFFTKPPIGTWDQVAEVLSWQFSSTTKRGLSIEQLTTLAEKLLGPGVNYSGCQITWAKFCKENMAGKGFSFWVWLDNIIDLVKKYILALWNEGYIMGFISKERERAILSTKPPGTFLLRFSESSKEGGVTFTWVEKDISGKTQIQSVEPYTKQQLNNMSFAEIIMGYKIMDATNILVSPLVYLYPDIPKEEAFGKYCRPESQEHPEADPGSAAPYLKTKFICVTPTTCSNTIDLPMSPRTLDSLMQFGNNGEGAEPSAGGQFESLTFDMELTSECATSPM
Cellular tumor antigen p53 (Homo sapiens), sequence (P04637 whole entry, looked up): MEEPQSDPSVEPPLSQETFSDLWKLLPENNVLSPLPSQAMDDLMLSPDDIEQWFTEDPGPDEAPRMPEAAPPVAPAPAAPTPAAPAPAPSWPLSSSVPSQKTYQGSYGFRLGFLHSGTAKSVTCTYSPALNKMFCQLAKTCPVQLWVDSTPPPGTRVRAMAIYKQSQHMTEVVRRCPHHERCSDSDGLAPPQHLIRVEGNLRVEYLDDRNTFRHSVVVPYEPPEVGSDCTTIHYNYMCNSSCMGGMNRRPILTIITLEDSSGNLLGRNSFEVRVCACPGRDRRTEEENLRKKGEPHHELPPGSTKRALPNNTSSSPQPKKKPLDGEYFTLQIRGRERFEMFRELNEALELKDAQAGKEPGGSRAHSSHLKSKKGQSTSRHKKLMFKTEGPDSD

Nc1ccc(N=Nc2ccccc2)cc1
inactive: [1] | [2] | [4] | [7] | [12] | [17]
active: [3] 18.8 µM | [5] 11.4 µM | [6] 22.4 µM | [8] 13.1 µM | [9] 50 µM | [10] 23.4 µM | [11] 11.4 µM | [13] 13 µM | [14] 19.8 µM | [15] 16.8 µM | [16] 11.9 µM

OCCCBr
not listed: [20]
inactive: all other assays above

CCOc1cccc(C2(N3CCN(c4ccccc4)CC3)CCC(C)CC2)c1 (stereo not drawn)
active: [13] 43.5 µM
not listed: [17] | [18] | [19] | [20]
inactive: all other assays above

Nc1cc(Cl)cc(C(=O)O)c1Cl
inactive: all assays above

CCN(CC)N=O
not listed: [19]
inactive: all other assays above

CN(C)C(=O)Nc1ccc(Cl)cc1
active: [13] 30.8 µM
not listed: [19] | [20]
inactive: all other assays above

Cn1cc(-c2ccccc2)c(=O)c(-c2cccc(C(F)(F)F)c2)c1
active: [2] 20.9 µM | [6] 9.92 µM | [13] 8.71 µM | [15] 15 µM
not listed: [20]
inactive: all other assays above

O=C(O)C1C2CCC(O2)C1C(=O)O (stereo not drawn)
active: [5] 69 µM | [6] 76 µM | [8] 35.1 µM | [11] 34.7 µM | [13] 50 µM | [16] 75.1 µM
not listed: [20]
inactive: all other assays above

c1ccc(NNc2ccccc2)cc1
not listed: [19] | [20]
inactive: all other assays above

CCCCCCCCn1sccc1=O
active: [5] 84.1 µM | [11] 87.3 µM | [14] 81.3 µM | [16] 79.7 µM | [20] 41.7 µM and 72.5 µM
not listed: [19]
inactive: all other assays above

CC(C)(OOC(C)(C)c1ccccc1)c1ccccc1
active: [13] 24.4 µM
not listed: [17]
inactive: all other assays above

CCCCC(CC)COC(=O)c1ccc(C(=O)OCC(CC)CCCC)c(C(=O)OCC(CC)CCCC)c1 (stereo not drawn)
not listed: [17] | [19]
inactive: all other assays above

CC(O)CCO (stereo not drawn)
not listed: [18] | [19] | [20]
inactive: all other assays above

Cc1cc(N=Nc2ccccc2C)ccc1N
inactive: [1] | [3] | [4] | [9] | [10] | [18] | [17] | [20]
active: [2] 9.92 µM | [5] 3.57 µM | [6] 12.8 µM | [7] 12.6 µM | [8] 2.72 µM | [11] 1.41 µM | [12] 1.97 µM | [13] 85.9 µM | [14] 12.2 µM | [15] 4 µM | [16] 5.21 µM | [17] 81 µM
